Screening results (PubChem BioAssay)
An excerpt weighted towards active compounds, which were near 7.3% of everything screened.
Tau FP inhib = blocks human tau fibril formation measured by polarization; P10636; K18 P301L tau heparin fibrillization, Alexa594 FP, 6 h; Potency, µM (top dose mostly 57.7 µM), for the others: top-dose activity, negative = inhibition, actives largely listed as inhibitors; 0.39% of 280,000 active; AID 1468; also: nearly all actives have a fitted effect of over 55% in size
Target sequence (P10636 561-689 P618L limits assumed): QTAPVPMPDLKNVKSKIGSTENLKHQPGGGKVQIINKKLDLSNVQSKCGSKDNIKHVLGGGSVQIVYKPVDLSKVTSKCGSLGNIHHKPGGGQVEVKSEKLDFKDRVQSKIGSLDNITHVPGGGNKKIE
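K18 P301L tau (15 uM unlabeled/0.24 uM Alexa 594-labeled, final) + compound + heparin 20 uM final; 100 mM NaOAc pH 7; 6 hr 37 C; ThT 30 uM final added, 1 hr RT; FP ex 555/em 632 nm.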
Tau fibril ThT = inhibitors of human tau fibril formation, thioflavin T binding; P10636; recombinant tau K18 P301L, heparin-induced fibrillization, ThT fluorescence; Potency, µM (series often up to 57.4 µM), without a hit: top-dose activity, negative = inhibition, hits mostly inhibitors; 2.1% of 270,000 active; also: nearly all actives have a fitted effect of over 55% in size
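Aggregation was driven by heparin (20 uM final) acting on recombinant tau […] bearing P301L in 100 mM sodium acetate pH 7; fibrils were detected with Thioflavin T.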
Gal4-VP16 FLuc = counter-screen for ROR gamma inhibitors: Gal4-VP16 reporter. Potency, µM (titrated, usually from 53.6 µM), for inactives: top-dose activity, negative = inhibition, hits mostly inhibitors. 3.5% of 310,000 active. AID 2546. Drosophila S2 Gal4-VP16 UAS-luciferase, luminescence, 20 h;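 also: Gal4-VP16 expression switched on by copper sulfate through the metallothionein promoter; nearly all actives have a fitted effect of over 50% in size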
Tau fluor counter = counter-screen for tau fibril formation inhibitors | tau K18 P301L Alexa594 fluorescence, heparin fibrillization | Potency, µM (highest dose often 57.7 µM), without a hit: top-dose activity change, negative = decrease | 0.93% of 280,000 active; also: nearly all actives have a fitted effect of over 55% in size
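Human tau K18 P301L (15 uM unlabeled, 0.24 uM Alexa 594-labeled) in 100 mM sodium acetate pH 7 with 20 uM heparin, 6 hr at 37 C. ThT 30 uM added, 1 hr ambient; Alexa 594 FP and total fluorescence read at 555/632 nm.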
RORg inh = inhibitors of mouse ROR gamma transcriptional activity | P51450 | Drosophila S2 Gal4-RORgamma UAS-luciferase reporter, 20 h | Potency, µM (top dose mostly 53.6 µM), without a hit: top-dose activity change, negative = inhibition, hits mostly inhibitors | 5.4% of 310,000 active | AID 2551; also: nearly all actives have a fitted effect of over 60% in size
Target sequence (P51450 whole entry, looked up, the tested form may be a part): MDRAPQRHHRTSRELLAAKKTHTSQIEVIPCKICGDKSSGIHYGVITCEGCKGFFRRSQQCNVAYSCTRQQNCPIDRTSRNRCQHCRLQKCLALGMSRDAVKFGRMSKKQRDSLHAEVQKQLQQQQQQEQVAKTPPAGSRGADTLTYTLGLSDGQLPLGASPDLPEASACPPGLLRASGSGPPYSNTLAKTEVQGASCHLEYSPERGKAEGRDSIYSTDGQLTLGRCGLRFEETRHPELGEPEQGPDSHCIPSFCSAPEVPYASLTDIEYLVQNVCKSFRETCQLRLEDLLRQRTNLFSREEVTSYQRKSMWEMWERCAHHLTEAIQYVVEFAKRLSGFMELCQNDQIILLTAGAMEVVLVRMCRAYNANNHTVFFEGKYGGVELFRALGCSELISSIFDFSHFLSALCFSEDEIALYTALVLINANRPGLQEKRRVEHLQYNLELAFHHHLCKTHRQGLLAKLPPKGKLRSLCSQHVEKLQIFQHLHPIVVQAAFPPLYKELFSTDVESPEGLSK
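Luminescence from a UAS-regulated Photinus luciferase reporter in stably transfected Drosophila Schneider cells is measured; decreased signal marks ROR gamma inhibition. Fusion expression is induced by 700 uM copper sulfate for 20 hr.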
The depositor's hits bear a star; ? = inconclusive; · = no result given; [ ] = another dose, or the depositor's remark. Calls follow the shape of the dose curve; as a rule, active = well fitted curve in the direction sought with a large enough effect; inconclusive = small, poorly fitted or top-dose-only effect, or another doubt; inactive = no such curve, though single readings can be large; an effect the other way counts as inactive or inconclusive. % is scaled to controls: 0 for no effect and ±100 for the full control effect; potency is read from the fitted curve at half-maximal effect.

SMILES | Tau FP inhib | Tau fibril ThT | Gal4-VP16 FLuc | Tau fluor counter | RORg inh
Cc1noc(C)c1CSCC(=O)OCC(=O)Nc1sccc1C#N | -2% | -6% | -14% | -5% | -13%
CCOc1ccc(C(=O)c2ccc(O)c(O)c2O)cc1 | ? | 22µM* | -6% | ? | -23%
C/C(CC(=O)Nc1ccc(Cl)cc1C(F)(F)F)=N\NC(N)=S | 2% | -6% | ? | -4% | 13µM*
CC(=O)Nc1ccc(Nc2nc(C)c([N+](=O)[O-])c(Nc3ccc(NC(C)=O)cc3)n2)cc1 | ? | 13µM* | -7% | -21% | ?
COc1ccc(C(c2c(O)cc(C)n(Cc3ccco3)c2=O)N2CCN(c3ccccc3)CC2)cc1 (configuration not stated) | -13% | ? | · | 0% | ·
CCc1cccc(NC(=S)N(CCN(C)C)C(C)c2ccncc2)c1 (configuration not stated) | 4% | 7% | -2% | 10% | 14µM*
COc1c(O)cc2c(c1O)C1OC(CO)C(O)[C@H](O)[C@H]1OC2=O (some centres not stated) | -10% | 3% | 3% | -2% | -9%
O=C(NC(=S)N1CCCCCC1)C1CC1 | -4% | 2% | -7% | 4% | ?
C[C@H]1C(c2cccc(Cl)c2)=NN(c2ccccc2)[C@@H]1CO | 10%[81.3 µM] | ? | -16% | 16µM*[quencher] | 14%
CCOc1cccc(NC(=O)c2sc3nc(-c4ccc(F)cc4)ccc3c2N)c1 | -7% | ? | · | ? | ·
CN(C)/C=N/C(=S)Nc1ccc(Cl)c(Cl)c1 | -13% | -11% | 3.2µM* | -16% | 1.8µM*
S=c1[nH]nc(-c2ccco2)n1/N=C/c1c(Cl)cccc1Cl | -7% | 7% | 1% | -2% | 20%
CC(=O)c1cn(CC(=O)Nc2cccc(C)c2C)c2ccccc12 | -1% | -12% | 13µM* | -10% | ?
Cc1cc2nc3c(=O)[nH]c(=O)nc-3n(C)c2cc1C=O | ? | ? | 2% | -24% | 10µM*
CCOC(=O)c1sc(NC(=O)c2ccc(S(=O)(=O)N(C)C)cc2)nc1C | -10% | -6% | -28% | -11% | 0.25µM*
CN(O)/C=N/C(=S)Nc1ccc(Cl)cc1Cl | -7% | -14% | 1% | -14% | 18µM*
Oc1ccc(/C=N/Nc2cccc3cccnc23)c(O)c1 | 9% | 6.3µM* | -9%[0.365 µM] | 7.9µM*[quencher] | 2.5µM*
NC(N)=NS(=O)(=O)c1ccc(NC(=S)NC(=O)/C=C/c2ccco2)cc1 | -9% | -27% | -5% | -15% | 0%[10 µM]
COCCNC(=O)CCCn1c(SCC(=O)Nc2cccc(C)c2)nc2c(sc3ccccc32)c1=O | ? | ? | · | -12% | ·
Cc1ccc(NC(=S)Nc2ccc3[nH]c(=O)[nH]c3c2)cc1C | 14% | ? | ? | -21% | 11µM*
CCOc1ccccc1NC(=O)CN(c1ccc(OC)cc1)S(=O)(=O)c1c(C)[nH]c(=O)[nH]c1=O | · | · | -6% | · | -23%
Cn1c(-c2ccccc2)cnc1SCC(=O)N1CCCCC1 | 2% | -11% | 8.9µM* | -2% | 5µM*
Cc1ccc(N=Cc2c(C)[nH]n(-c3nc4ccccc4[nH]3)c2=O)cc1 | 1% | ? | 11µM* | -19% | 2.8µM*
Cc1cccnc1NC(=O)Nc1cccc(Cl)c1 | · | · | 5% | · | -3%
Cc1ccc(NC(=O)/C(Cl)=C/c2ccccc2)cc1C | -14% | ? | ? | -26% | 10µM*
SMILES | Tau FP inhib | Tau fibril ThT | Gal4-VP16 FLuc | Tau fluor counter | RORg inh
Cc1ccc(C(=O)Nc2ncc(C)s2)o1 | 6% | -1% | -7% | 3% | ?
O=C(Nc1ccc(Br)cn1)c1ccc(Br)s1 | · | · | ? | · | 17%
O=C1/C(=C/c2cccnc2)SC(=S)N1C1CCS(=O)(=O)C1 (configuration not stated) | 1% | ? | ? | -11% | 11µM*
CCc1ccc(-c2cn3nc(C)c(C)nc3n2)cc1 | ? | ? | ? | -13% | 7.1µM*
COc1cc(C2CC(=O)N3CN(Cc4ccco4)CSC3=C2C#N)ccc1OCc1ccccc1 (configuration not stated) | ? | 20µM* | 8% | ? | -11%
O=C(NC(=S)NCCc1ccccn1)c1ccco1 | 7% | 5% | 12% | 11% | ?
CCOC(=O)c1nc(NNC(=O)c2ccc([N+](=O)[O-])cc2)sc1C | · | · | 6.3µM* | · | ?
O=C(N/N=C/c1ccc[nH]1)c1cc(-c2ccc(Cl)cc2)nc2ccccc12 | -3% | -17% | 5.6µM* | ? | 1.4µM*
O=C(NNC(=O)c1ccc(F)cc1)c1ccncc1 | · | · | -7% | · | 2%
O=C(Nc1nnc(-c2ccc(Cl)cc2)o1)c1cccc(N2C(=O)CCC2=O)c1 | 1% | 12% | 2.2µM* | 7% | 3.2µM*
O=c1c(-c2ccc(F)cc2)nc2cnc(N3CCOCC3)nc2n1CCc1ccccc1 | · | · | 1% | · | -12%
Cc1cc(C)c(NC(=O)CC(=O)c2ccccc2)c(Cl)c1 | · | · | -15% | · | 28%
Cc1ccc(S(=O)(=O)N(C)C)cc1NC(=S)NC12CC3CC(CC(C3)C1)C2 | ? | 1% | 5.6µM* | ? | 5µM*
N#CC(C#N)=C(Nc1ccc(F)cc1)SCc1cccc(Br)c1 | ? | ? | 7.9µM* | ? | ?
CCCc1c(C(=O)N/N=C/c2cccc3ccccc23)nnn1-c1nonc1N | · | · | -10% | · | -41%
Nc1nc2c(ncn2[C@@H]2O[C@H](COP(=O)(O)OP(=O)(O)O)[C@@H](O)[C@H]2O)c(=O)[nH]1 | 1% | 3% | · | -2% | ·
CCN(C(=O)Cn1nnc2sc3c(c2c1=O)CCC(C(C)(C)C)C3)c1cccc(C)c1 (configuration not stated) | 3% | -1% | · | -5% | ·
CC(=O)Nc1nc(NC(=O)C(Cl)(Cl)Cl)n(-c2ccccc2)n1 | 2% | -3% | 13µM* | 5% | 7.1µM*
CCOc1cc(C(c2c(C)[nH][nH]c2=O)c2c(C)[nH][nH]c2=O)ccc1OC(=O)c1cccc([N+](=O)[O-])c1 | -8% | ? | 0% | ? | 1%
COc1cc(CN2CCCCCC2)cc([N+](=O)[O-])c1O | · | · | 1% | · | -12%
C/C(=N\NC(=O)c1cc2ccccc2cc1O)c1ccc2c(c1)OCO2 | 1% | 7.1µM* | ? | ? | 16µM*
COc1cc(CNc2ccc3[nH]c(=O)[nH]c3c2)cc(Cl)c1OCC(=O)NC(C)(C)C | ? | 11µM* | -1% | ? | -32%
CCc1cc2c(SCc3nc4sc(C(C)=O)c(C)c4c(=O)[nH]3)ncnc2s1 | 13% | ? | ? | -24% | 10µM*
O=C1NC(=O)C(Cc2ccccc2)(c2cccnc2)N1 (configuration not stated) | -11% | 8% | -4% | 6% | -6%
Cc1cccc(C(=O)NC(=S)N2CCN(C(=S)NC(=O)c3cccc(C)c3)CC2)c1 | -4% | 5% | 0.79µM* | -2% | 0.79µM*
Cc1ccccc1C(=O)NC(=S)Nc1sc2c(c1C#N)CCC(C)C2 (configuration not stated) | -4% | ? | ? | -23% | 7.9µM*
